PubChem BioAssay (EPA / NIEHS)
Records with an inconclusive call do not appear. Active and inactive are the calls of the source. The calls were made as follows, unless noted: active = hit-call score of the fitted dose curve at least 0.9, where 1 is the maximum; inactive = score below 0.9.

Experiments:
[1] = molecular target: Myc proto-oncogene protein (Homo sapiens) (UniProt P01106); experiment: ATG_Myc_CIS: Attagene CIS-FACTORIAL HepG2 Assay for human Myelocytomatosis (Myc) Proto-Oncogene Transcription Factor (AID 2282990); details: HepG2, Attagene cis-reporter transcription factor activity; actives raise or lower the signal
Summary of the method: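 After 24 h chemical treatment of HepG2 cells carrying multiplexed cis-regulated reporter constructs, reporter transcripts quantified by RT-PCR and capillary electrophoresis of fluorescent fragments. Gain or loss fitted against DMSO baseline.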

[2] = ATG_NF_kB_CIS: Attagene CIS-FACTORIAL HepG2 Assay for human Nuclear Factor Kappa B (NF-kB) (AID 2282991); details: HepG2 Attagene cis-factorial NF-kB reporter mRNA; actives raise or lower the signal
Summary of the method: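 Fluorescence of labelled RT-PCR products separated by capillary electrophoresis gives reporter mRNA levels from transfected HepG2 cells exposed 24 h; values are fitted in both directions relative to DMSO.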

[3] = ATG_NRF2_ARE_CIS: Attagene CIS-FACTORIAL HepG2 Assay for human Nuclear Factor Erythroid 2 Related Factor 2 (NFR2) response to Antioxidant Response Elements (ARE) (AID 2282992); details: HepG2 Attagene ARE/NRF2 reporter, transcription factor activity; actives raise or lower the signal
Summary of the method: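 HepG2 cells transiently transfected with multiplexed cis-regulated reporter transcription units measure endogenous transcription factor activity. Reporter mRNA at 24 h is quantified by RT-PCR, fluorescent labelling and capillary electrophoresis, with bidirectional fitting relative to DMSO.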

[4] = ATG_Oct_MLP_CIS: Attagene CIS-FACTORIAL HepG2 Assay for human Octamer-Binding Transcription Factor (Oct) (AID 2282993); details: HepG2 Attagene cis-factorial Oct reporter, mRNA; actives raise or lower the signal
Summary of the method: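 Readout is reporter transcript level from RT-PCR with fluorescent primer extension and capillary electrophoresis, fitted in both directions against DMSO. Transfected HepG2 reporter units report endogenous factor activity after 24 h dosing.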

[5] = molecular target: Cellular tumor antigen p53 (Homo sapiens) (UniProt P04637); experiment: ATG_p53_CIS: Attagene CIS-FACTORIAL HepG2 Assay for human p53 Transcription Factor (AID 2282994); details: HepG2 p53 cis-element reporter, Attagene mRNA; actives raise or lower the signal
Summary of the method: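 HepG2 cells transiently transfected with multiplexed cis-regulated reporter transcription units read endogenous TF activity. After 24 h compound exposure, reporter mRNA was quantified by RT-PCR, fluorescent labelling, HpaI digestion and capillary electrophoresis; bidirectional fits versus DMSO baseline.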

[6] = molecular target: human Peroxisome Proliferator-activated Receptor alpha (PPARa), PPARA (gene 5465) (UniProt Q07869); experiment: ATG_PPARa_TRANS: Attagene TRANS-FACTORIAL HepG2 Assay for human Peroxisome Proliferator-activated Receptor alpha (PPARa) (AID 2283001; active = hit-call score of the fitted dose curve at least 0.9, where 1 is the maximum;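 as to AC50: potency for gain of reporter signal over DMSO so agonist or activator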)
Summary of the method: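 Reporter transcripts from GAL4-UAS units in transfected HepG2 were quantified 24 h after dosing. Detection used reverse transcription, PCR, fluorescent primer extension and capillary electrophoresis, with DMSO as baseline.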

[7] = molecular target: human Retinoic Acid Receptor beta (RARb), RARB (gene 5915) (UniProt P10826); experiment: ATG_RARb_TRANS: Attagene TRANS-FACTORIAL HepG2 Assay for human Retinoic Acid Receptor beta (AID 2283004; active = hit-call score of the fitted dose curve at least 0.9, where 1 is the maximum)
Summary of the method: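 HepG2, transient MRTU transfection, NR–Gal4 chimera, 24 h treatment; RT-PCR plus CE fluorescence detection of reporter mRNA; gain of signal vs DMSO.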

[8] = molecular target: Retinoic acid receptor alpha (Homo sapiens) (UniProt P10276); experiment: ATG_RARa_TRANS: Attagene TRANS-FACTORIAL HepG2 Assay for human Retinoic Acid Receptor alpha (RARa) (AID 2283005; active = hit-call score of the fitted dose curve at least 0.9, where 1 is the maximum)
Summary of the method: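 Reporter transcripts, measured by RT-PCR with fluorescent labeling and capillary electrophoresis after 24 h dosing, reflect activity of an exogenous human RARa–GAL4 fusion in transiently transfected HepG2. Fitted for increase relative to DMSO.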

[9] = molecular target: Nuclear receptor subfamily 1 group I member 2 (Homo sapiens) (UniProt O75469); experiment: ATG_PXR_TRANS: Attagene TRANS-FACTORIAL HepG2 Assay for human Pregnane X Receptor (PXR) (AID 2283008; active = hit-call score of the fitted dose curve at least 0.9, where 1 is the maximum)
Summary of the method: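 HepG2 cells transiently transfected with multiple reporter units, here a PXR-GAL4 chimera driving a GAL4-UAS reporter; 24 h compound exposure. Reporter mRNA measured by RT-PCR, FAM labelling and capillary electrophoresis; gain of signal fitted against DMSO baseline.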

[10] = molecular target: human Peroxisome Proliferator-activated Receptor delta (PPARd), PPARD (gene 5467) (UniProt Q03181); experiment: ATG_PPARd_TRANS: Attagene TRANS-FACTORIAL HepG2 Assay for human Peroxisome Proliferator-activated Receptor delta (PPARd) (AID 2283002; active = hit-call score of the fitted dose curve at least 0.9, where 1 is the maximum)
Summary of the method: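 Read-out is induced reporter mRNA, quantified by RT-PCR with fluorescent labelling and capillary electrophoresis after 24 h dosing. Cells are HepG2 transiently carrying multiple GAL4-UAS reporter units driven by exogenous NR-GAL4 chimeras; DMSO serves as baseline.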

[11] = molecular target: human RAR-related Orphan Receptor beta (RORb), RORB (gene 6096) (UniProt Q92753); experiment: ATG_RORb_TRANS: Attagene TRANS-FACTORIAL HepG2 Assay for human RAR-related Orphan Receptor beta (RORb) (AID 2283010; active = hit-call score of the fitted dose curve at least 0.9, where 1 is the maximum)
Summary of the method: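 In this TRANS-format test, human HepG2 cells express chimeric NR-Gal4 fusion proteins driving GAL4-UAS reporters. After 24 h dosing, reporter transcripts are measured by fluorescent RT-PCR/capillary electrophoresis, with DMSO as negative control.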

[12] = molecular target: Peroxisome proliferator-activated receptor gamma (Homo sapiens) (UniProt P37231); experiment: ATG_PPARg_TRANS: Attagene TRANS-FACTORIAL HepG2 Assay for human Peroxisome Proliferator-activated Receptor-gamma (PPARg) (AID 2283007; active = hit-call score of the fitted dose curve at least 0.9, where 1 is the maximum)
Summary of the method: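 Twenty-four hours after chemical dosing of transiently transfected HepG2 cells, isolated RNA was converted to cDNA, reporter sequences amplified and 6-FAM-labelled, then HpaI-digested and analysed by capillary electrophoresis. Signal increase against DMSO was fitted.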

[13] = molecular target: human Retinoic Acid Receptor gamma (RARg), RARG (gene 5916) (UniProt P13631); experiment: ATG_RARg_TRANS: Attagene TRANS-FACTORIAL HepG2 Assay for human Retinoic Acid Receptor gamma (RARg) (AID 2283009; active = hit-call score of the fitted dose curve at least 0.9, where 1 is the maximum)
Summary of the method: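 HepG2, RARg-GAL4 TRANS system, 24 h exposure; reporter mRNA by RT-PCR + CE fluorescence; increase over DMSO.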

[14] = molecular target: human RAR-related Orphan Receptor gamma (RORg), RORC (gene 6097) (UniProt P51449); experiment: ATG_RORg_TRANS: Attagene TRANS-FACTORIAL HepG2 Assay for human RAR-related Orphan Receptor gamma (RORg) (AID 2283011; active = hit-call score of the fitted dose curve at least 0.9, where 1 is the maximum;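 as to AC50: potency for induction of reporter transcripts above DMSO so activators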)
Summary of the method: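 Activity is scored as increase in GAL4-UAS reporter mRNA over DMSO, detected by fluorescent RT-PCR and capillary electrophoresis in HepG2 cells transiently expressing a RORg-Gal4 chimera, 24 h after dosing.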

Measured: AC50

human Retinoic Acid Receptor beta (RARb), RARB (gene 5915), sequence (P10826 whole entry, looked up, the tested form may be a part): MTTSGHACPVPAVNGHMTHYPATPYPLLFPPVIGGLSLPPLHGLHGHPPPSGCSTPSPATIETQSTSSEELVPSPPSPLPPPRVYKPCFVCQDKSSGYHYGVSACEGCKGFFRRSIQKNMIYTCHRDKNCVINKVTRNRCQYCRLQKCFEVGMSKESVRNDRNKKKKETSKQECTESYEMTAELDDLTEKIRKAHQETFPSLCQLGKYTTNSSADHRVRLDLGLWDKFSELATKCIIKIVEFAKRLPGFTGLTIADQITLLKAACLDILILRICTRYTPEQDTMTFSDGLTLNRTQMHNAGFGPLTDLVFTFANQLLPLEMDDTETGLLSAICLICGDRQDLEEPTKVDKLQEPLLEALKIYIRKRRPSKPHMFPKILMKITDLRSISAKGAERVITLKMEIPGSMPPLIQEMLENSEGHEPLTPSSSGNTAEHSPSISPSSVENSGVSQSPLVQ
human Retinoic Acid Receptor gamma (RARg), RARG (gene 5916), sequence (P13631 whole entry, looked up, the tested form may be a part): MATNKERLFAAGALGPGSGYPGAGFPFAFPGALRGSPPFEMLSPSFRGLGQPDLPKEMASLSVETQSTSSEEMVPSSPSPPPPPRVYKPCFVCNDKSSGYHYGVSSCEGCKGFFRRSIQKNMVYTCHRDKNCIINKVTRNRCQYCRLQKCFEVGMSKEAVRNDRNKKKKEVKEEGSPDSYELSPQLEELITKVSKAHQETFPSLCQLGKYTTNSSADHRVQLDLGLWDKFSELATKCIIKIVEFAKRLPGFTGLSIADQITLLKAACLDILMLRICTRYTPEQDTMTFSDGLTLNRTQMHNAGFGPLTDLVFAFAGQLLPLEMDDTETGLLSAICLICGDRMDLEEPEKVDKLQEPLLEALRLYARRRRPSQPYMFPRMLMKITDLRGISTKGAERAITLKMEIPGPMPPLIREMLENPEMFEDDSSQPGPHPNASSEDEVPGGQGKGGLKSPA
human RAR-related Orphan Receptor beta (RORb), RORB (gene 6096), sequence (Q92753 whole entry, looked up, the tested form may be a part): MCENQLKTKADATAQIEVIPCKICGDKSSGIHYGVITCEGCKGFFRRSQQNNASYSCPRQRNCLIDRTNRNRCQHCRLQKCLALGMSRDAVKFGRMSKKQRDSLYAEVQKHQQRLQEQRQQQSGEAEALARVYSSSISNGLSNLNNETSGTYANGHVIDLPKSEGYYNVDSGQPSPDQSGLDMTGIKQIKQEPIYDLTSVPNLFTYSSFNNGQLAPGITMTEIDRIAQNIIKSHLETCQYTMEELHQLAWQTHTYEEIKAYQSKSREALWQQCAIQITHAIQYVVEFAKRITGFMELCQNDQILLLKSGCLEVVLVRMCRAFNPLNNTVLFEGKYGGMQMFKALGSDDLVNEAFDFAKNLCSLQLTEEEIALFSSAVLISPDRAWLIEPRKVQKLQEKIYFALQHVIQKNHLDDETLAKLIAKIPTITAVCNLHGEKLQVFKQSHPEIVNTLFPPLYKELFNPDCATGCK
Retinoic acid receptor alpha (Homo sapiens), sequence (P10276 whole entry, looked up, the tested form may be a part): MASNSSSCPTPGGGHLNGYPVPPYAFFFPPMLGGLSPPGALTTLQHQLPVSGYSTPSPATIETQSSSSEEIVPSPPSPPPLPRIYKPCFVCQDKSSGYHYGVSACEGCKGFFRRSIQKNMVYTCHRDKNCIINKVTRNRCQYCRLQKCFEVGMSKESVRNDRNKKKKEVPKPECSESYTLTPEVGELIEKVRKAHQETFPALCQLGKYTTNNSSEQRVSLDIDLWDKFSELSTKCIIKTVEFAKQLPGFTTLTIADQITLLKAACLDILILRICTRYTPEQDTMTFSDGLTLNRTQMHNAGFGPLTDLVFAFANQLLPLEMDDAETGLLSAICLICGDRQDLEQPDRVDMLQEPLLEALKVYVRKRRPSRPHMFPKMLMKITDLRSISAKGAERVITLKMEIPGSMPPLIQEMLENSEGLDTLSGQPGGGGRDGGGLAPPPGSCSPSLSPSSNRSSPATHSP
Peroxisome proliferator-activated receptor gamma (Homo sapiens), sequence (P37231 whole entry, looked up): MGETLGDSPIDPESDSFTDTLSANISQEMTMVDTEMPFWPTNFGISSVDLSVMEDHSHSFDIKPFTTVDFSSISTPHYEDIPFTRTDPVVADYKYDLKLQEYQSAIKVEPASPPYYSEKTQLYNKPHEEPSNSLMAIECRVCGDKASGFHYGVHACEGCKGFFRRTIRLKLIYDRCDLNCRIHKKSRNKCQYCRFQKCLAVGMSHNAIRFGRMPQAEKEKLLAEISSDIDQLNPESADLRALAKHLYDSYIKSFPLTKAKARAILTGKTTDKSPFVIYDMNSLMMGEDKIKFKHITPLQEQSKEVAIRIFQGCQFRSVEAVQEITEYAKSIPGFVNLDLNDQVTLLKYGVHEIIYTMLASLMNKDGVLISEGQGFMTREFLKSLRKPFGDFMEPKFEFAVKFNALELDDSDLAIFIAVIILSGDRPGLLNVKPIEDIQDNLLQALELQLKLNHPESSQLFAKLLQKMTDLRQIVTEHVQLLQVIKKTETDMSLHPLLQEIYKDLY
human Peroxisome Proliferator-activated Receptor alpha (PPARa), PPARA (gene 5465), sequence (Q07869 whole entry, looked up, the tested form may be a part): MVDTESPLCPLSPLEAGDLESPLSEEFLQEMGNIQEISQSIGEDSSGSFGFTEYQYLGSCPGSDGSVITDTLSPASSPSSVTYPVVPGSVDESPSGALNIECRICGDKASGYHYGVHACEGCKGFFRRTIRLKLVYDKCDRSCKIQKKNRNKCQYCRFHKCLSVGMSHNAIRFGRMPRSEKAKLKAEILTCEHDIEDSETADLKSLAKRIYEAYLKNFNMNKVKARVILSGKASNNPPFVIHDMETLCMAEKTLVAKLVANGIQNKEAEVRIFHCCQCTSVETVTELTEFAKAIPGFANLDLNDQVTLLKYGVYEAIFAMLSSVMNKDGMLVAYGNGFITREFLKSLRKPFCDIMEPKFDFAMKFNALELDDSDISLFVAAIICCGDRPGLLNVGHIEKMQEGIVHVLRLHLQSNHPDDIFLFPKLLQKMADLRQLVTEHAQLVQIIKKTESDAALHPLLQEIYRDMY
human Peroxisome Proliferator-activated Receptor delta (PPARd), PPARD (gene 5467), sequence (Q03181 whole entry, looked up, the tested form may be a part): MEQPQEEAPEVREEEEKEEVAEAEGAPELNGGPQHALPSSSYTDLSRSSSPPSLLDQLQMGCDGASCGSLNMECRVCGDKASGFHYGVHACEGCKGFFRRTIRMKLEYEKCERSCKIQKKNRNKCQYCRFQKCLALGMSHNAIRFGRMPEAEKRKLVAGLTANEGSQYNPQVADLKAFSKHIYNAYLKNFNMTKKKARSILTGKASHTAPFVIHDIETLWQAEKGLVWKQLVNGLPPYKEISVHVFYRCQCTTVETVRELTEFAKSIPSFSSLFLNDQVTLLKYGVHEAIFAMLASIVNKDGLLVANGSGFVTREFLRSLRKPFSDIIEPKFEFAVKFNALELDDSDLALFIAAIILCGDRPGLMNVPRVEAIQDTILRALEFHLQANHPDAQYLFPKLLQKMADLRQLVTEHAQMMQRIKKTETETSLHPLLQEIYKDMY
Myc proto-oncogene protein (Homo sapiens), sequence (P01106 whole entry, looked up, the tested form may be a part): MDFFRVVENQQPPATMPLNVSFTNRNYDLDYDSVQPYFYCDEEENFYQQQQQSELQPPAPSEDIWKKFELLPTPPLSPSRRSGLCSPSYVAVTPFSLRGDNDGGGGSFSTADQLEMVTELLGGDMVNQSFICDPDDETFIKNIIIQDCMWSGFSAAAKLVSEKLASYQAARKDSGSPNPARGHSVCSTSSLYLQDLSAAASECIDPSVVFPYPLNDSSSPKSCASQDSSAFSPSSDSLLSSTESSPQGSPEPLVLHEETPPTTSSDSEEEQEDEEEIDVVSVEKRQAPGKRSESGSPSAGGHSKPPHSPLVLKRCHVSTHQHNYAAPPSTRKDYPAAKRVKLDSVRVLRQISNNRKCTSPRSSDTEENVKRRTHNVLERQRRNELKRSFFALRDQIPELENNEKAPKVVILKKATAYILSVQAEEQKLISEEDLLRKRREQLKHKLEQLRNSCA
Cellular tumor antigen p53 (Homo sapiens), sequence (P04637 whole entry, looked up): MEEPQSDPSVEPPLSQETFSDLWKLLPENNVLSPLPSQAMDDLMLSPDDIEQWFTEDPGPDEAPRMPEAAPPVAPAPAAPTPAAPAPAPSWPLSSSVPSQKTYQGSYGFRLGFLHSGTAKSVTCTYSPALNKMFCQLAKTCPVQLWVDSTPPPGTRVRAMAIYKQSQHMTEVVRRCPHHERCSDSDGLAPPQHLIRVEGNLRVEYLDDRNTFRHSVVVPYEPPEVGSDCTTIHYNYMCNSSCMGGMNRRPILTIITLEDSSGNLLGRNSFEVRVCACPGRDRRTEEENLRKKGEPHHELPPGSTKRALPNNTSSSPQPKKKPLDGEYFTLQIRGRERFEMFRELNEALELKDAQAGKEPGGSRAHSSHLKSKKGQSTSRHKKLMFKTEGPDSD
Nuclear receptor subfamily 1 group I member 2 (Homo sapiens), sequence (O75469 whole entry, looked up, the tested form may be a part): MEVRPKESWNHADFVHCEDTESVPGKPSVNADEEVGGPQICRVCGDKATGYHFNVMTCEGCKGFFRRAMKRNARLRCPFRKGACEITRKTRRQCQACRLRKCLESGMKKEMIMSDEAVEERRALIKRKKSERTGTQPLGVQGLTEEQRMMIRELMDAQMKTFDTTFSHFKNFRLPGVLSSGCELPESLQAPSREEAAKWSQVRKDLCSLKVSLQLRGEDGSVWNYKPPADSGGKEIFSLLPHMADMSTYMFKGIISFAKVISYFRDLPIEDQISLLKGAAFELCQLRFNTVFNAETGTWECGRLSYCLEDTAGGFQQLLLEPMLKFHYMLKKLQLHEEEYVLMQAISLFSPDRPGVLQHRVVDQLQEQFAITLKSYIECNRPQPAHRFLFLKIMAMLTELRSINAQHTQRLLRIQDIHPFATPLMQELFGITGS

CC1(C)COCN1
inactive: [1] | [2] | [3] | [4] | [5] | [6] | [7] | [8] | [9]

OCC(O)c1ccccc1 (configuration not stated)
inactive: [1] | [2] | [3] | [4] | [5] | [6] | [10] | [9] | [11]

FC(F)(F)COCC(F)(F)F
inactive: [1] | [2] | [3] | [4] | [5] | [6] | [8] | [12] | [9] | [11]

CCC(C)S (configuration not stated)
inactive: [1] | [2] | [3] | [4] | [5] | [6] | [10] | [9]

COC(=O)c1ccc(OC)cc1
inactive: [1] | [2] | [3] | [4] | [5] | [6] | [12] | [9]

CCCCCCCCCC(C)C=O (configuration not stated)
active: [3] 100 µM | [6] 27.5 µM | [12] 18.5 µM
inactive: [1] | [2] | [4] | [5] | [9] | [13]

N#Cc1cscn1
inactive: [1] | [2] | [3] | [4] | [5] | [6] | [9]

O=C(O)c1cc(C(=O)O)cc([N+](=O)[O-])c1
inactive: [1] | [2] | [3] | [4] | [5] | [6] | [7] | [9] | [11] | [14]

COC(CC(C)CCCC(C)(C)O)OC (configuration not stated)
inactive: [1] | [2] | [3] | [4] | [5] | [6] | [7] | [8] | [9]

OCc1cccc(Oc2ccccc2)c1
inactive: [1] | [2] | [3] | [4] | [5] | [6] | [9]
active: [12] 74.7 µM

COC(=O)c1ccc([N+](=O)[O-])cc1
inactive: [1] | [2] | [3] | [4] | [5] | [6] | [10] | [12] | [11]

CC(C)c1ccccc1O
inactive: [1] | [2] | [3] | [4] | [5] | [6] | [10] | [9] | [13]

Nc1c(Cl)cc(Cl)cc1[N+](=O)[O-]
inactive: [1] | [2] | [4] | [5] | [6] | [10] | [13]
active: [3] 41.5 µM | [9] 16.5 µM

O=C(CS)OCCOC(=O)CS
inactive: [1] | [4] | [6] | [12]
active: [2] 43.8 µM | [3] 148 µM | [5] 100 µM | [14] 67 µM
